This note sets out measurements from PubChem BioAssay AID1508602 (The Scripps Research Institute Molecular Screening Center, 2020).

About 6,800 (1%) of roughly 650,000 compounds were called active. Rule as the data show it: active = activation above about 4.9%; inactive = the rest. Shown is part of a subset that was picked to be rich in actives.

The target of the experiment is G-protein coupled receptor 151 (Homo sapiens) (UniProt Q8TDV0). The experiment can be described thus: activators of human GPR151, primary screen, cell-based, PathHunter beta-arrestin, luminescence (AID 1508602).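 Also: 0% = median of compound wells and 100% = cells with positive control.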 The conditions noted are these: PathHunter beta-arrestin GPR151 cells, at 11.2 µM, active compounds read high.
G-protein coupled receptor 151 (Homo sapiens), sequence (Q8TDV0 whole entry, looked up): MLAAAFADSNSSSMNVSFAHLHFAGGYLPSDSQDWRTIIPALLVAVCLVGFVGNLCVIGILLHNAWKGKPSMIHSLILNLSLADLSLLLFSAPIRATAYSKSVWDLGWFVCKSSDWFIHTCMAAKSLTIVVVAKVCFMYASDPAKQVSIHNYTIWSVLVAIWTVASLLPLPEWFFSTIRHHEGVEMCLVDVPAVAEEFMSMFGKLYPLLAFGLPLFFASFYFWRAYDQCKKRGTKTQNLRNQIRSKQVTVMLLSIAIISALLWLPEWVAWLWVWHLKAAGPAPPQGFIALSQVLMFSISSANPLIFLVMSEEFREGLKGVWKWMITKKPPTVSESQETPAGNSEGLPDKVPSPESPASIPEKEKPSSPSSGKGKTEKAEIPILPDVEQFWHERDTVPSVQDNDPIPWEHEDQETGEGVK
As for `Cc1nc2nc(SCc3c(F)cccc3Cl)nn2c(C)c1Cc1c(F)cccc1Cl`, the activation is 0.427% (inactive). On to `CCOC(=O)c1c(-c2ccc(OC)cc2)oc2ccc(OC(=O)c3ccccc3OC)cc12`, for which the activation was -0.167% (inactive). To `CN(CC(COc1cccc2ccccc12)OC(=O)c1ccc(Cl)cc1Cl)C1=NS(=O)(=O)c2ccccc21` (stereo not drawn) belongs 0.501% (inactive). On to `CC12CCC(C(=O)Nc3ncc(Cl)cc3Cl)(CC1=O)C2(C)C` (stereo not drawn), for which the activation is 5.35% (active). Take `NC(=O)C12CC3CC(CC(C3)C1)C2`: the activation is -0.0547% (inactive). In the case of `CCn1c(NCc2ccccc2OC)nc2ccccc21`, the activation is -0.109% (inactive). Under `NC(=O)c1ccc(Nc2nccn3c(-c4cccc(F)c4)cnc23)cc1` stands -0.391% (inactive); under `O=C(COc1ccc(Br)cc1Cl)NCCO`, 0.504% (inactive); under `COc1ccc(C2CC(c3cccs3)=NN2C(=O)CSc2nnc(CNC(=O)c3cccc(C)c3)n2Cc2ccccc2)cc1` (stereo not drawn), -0.0797% (inactive). For the compound `N#Cc1ccc(C(=O)OCC(=O)Nc2ccc3[nH]c(=O)[nH]c3c2)cc1`, the activation is 0.615% (inactive).

For `CCN1CCN(C(C)C(=O)Nc2cc(C)on2)CC1` (stereo not drawn), the activation is -5.25% (inactive). `O=C(Nc1ccc(NC(=O)c2cccnc2Cl)cc1)c1ccco1`: the activation is 0.162% (inactive).

Turning to `COc1ccc(N2C(=O)C3CCCN3C2c2cc(OC)c(OC)cc2OC)cc1` (stereo not drawn), the activation was -1.11% (inactive). With `CCOc1ccc(C2C(C(=O)Nc3ccc(C)c(F)c3)c3ccccc3C(=O)N2CCN2CCOCC2)cc1` (stereo not drawn), the activation was -1.65% (inactive).

As for `O=C(CCn1nnc2ccccc21)N/N=C/c1ccc2ccccc2c1`, the activation was -0.0304% (inactive). For the compound `C=CCc1ccccc1OCCN1CCNCC1`, the activation was 5.95% (active). For `O=C1OC(c2ccc(Br)cc2)=N/C1=C\c1cc(Br)cs1`, the activation is -0.409% (inactive). For `COc1cccc(C(=O)COC(=O)c2c3c(nc4ccccc24)CCCC3)c1`, the activation is 1.21% (inactive). As for `CC1CCCC(NCc2c(C(=O)O)n(Cc3ccc(F)cc3)c3ccccc23)C1C` (stereo not drawn), the activation was 0.786% (inactive). For `OCc1ccccc1CNc1ccc(F)cc1`, the activation was 10.3% (active). As for `c1ccc2sc(-c3cnc4ccc(NC5CCOCC5)nn34)cc2c1`, the activation is 5.94% (active). Under `CCCNC(=O)c1cc(NC2CCN(Cc3ccccc3)CC2)nc2ccccc12` stands 0.365% (inactive). To `COC(=O)c1ccc2c(=O)n(CCN3CCOCC3)c(SCc3cc(C(C)=O)ccc3OC)nc2c1` belongs -0.152% (inactive); to `CCOC1=C/C(=C/c2c(N)n3nc(N4CCCC4)sc3nc2=O)C=CC1=O`, -1.93% (inactive); to `CCOC(=O)C(C(=O)c1ccccc1)C1(O)C(=O)c2ccccc2C1=O` (stereo not drawn), 6.04% (active).

In the case of `COc1ccc(NC(=O)Cn2c(=O)n(-c3ccc(F)cc3)c(=O)c3sccc32)cc1`, the activation was -0.363% (inactive). Take `O=C(NNC(=S)NC(=O)c1ccccc1[N+](=O)[O-])c1ccc(O)cc1`: the activation is -0.124% (inactive). As for `CC(=O)N1CCN(Cc2ccc3c(c2)CN(Cc2c[nH]c4ccccc24)CCO3)CC1`, the activation is 2.78% (inactive).
